From PubChem BioAssay (Tox21)
Inconclusive results are not listed. Calls of active or inactive are those of the source. Unless noted, the call rests on the fitted dose curve; in most records, active means well fitted curve in the direction sought with a large enough effect in the repeat runs; inconclusive means weak or mixed curves; inactive means no such curve, though single readings can be large; an effect the other way counts as inactive or inconclusive.

Tests used:
[1] = qHTS assay to identify small molecule antagonists of the vitamin D receptor (VDR) signaling pathway - cell viability counter screen (AID 743225); further: nearly all actives have a fitted effect of over 50% in size; further: potency means the concentration at half of the fitted maximal effect; on viability change, negative = cytotoxic: on the % scale 0 is the no-effect control and ±100 the full control effect
Procedure, shortened: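 Viability counter screen run in the same wells as the beta-lactamase reporter assay: HEK 293T VDR-UAS-bla cells, 16 h compound exposure at 37C with 3 nM (final) 1-alpha,25-dihydroxyvitamin D3. CellTiter-Glo luminescence, 30 min, room temperature.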

[2] = qHTS assay to identify small molecule agonists of the NFkB signaling pathway - cell viability counter screen (AID 1159515; calls by dose curve; further: nearly all actives have a fitted effect of over 55% in size; further: potency means the concentration at half of the fitted maximal effect)
Procedure, shortened: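 ME-180 NFkB-bla cells, 2,000/well; overnight attach; compound 5 hr, 37 C/5% CO2; LiveBLAzer substrate 1.5 hr RT; then CellTiter-Glo in same wells, 30 min RT, luminescence read.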

[3] = qHTS assay to identify small molecule agonists of the endoplasmic reticulum stress response signaling pathway (AID 1159516; active means well fitted activation curve with a large enough effect in the signal ratio in the repeat runs, not every such curve was filed as active; the % refers to the signal ratio; further: on the % scale 0 is the no-effect control and ±100 the full control effect)
Procedure, shortened: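 HeLa ESRE-bla reporter line; cpd 5 h, 37 C/5% CO2; LiveBLAzer B/G FRET substrate 2 h RT; ex 405, em 460/530 nm.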

[4] = qHTS assay to identify small molecule agonists of the endoplasmic reticulum stress response signaling pathway - cell viability counter screen (AID 1159517; calls by dose curve;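 further: HeLa cells carrying an ER stress response element beta-lactamase reporter; series mostly up to about 61 µM; on the % scale 0 is the no-effect control and ±100 the full control effect; nearly all actives have a fitted effect of over 50% in size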)
Procedure, shortened: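 Steps: seed 1,500 ESRE-bla HeLa cells per well; incubate overnight at 37 C, 5% CO2; add compounds in DMSO for 5 hr; run FRET substrate 2 hr RT; add CellTiter-Glo, wait 30 min, read luminescence.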

[5] = qHTS assay to identify small molecule agonists of the AP-1 signaling pathway - cell viability counter screen (AID 1159525; calls by dose curve; further: nearly all actives have a fitted effect of over 55% in size)
Procedure, shortened: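 Same-well cytotoxicity counter screen of the Tox21 10K library in ME-180 cells. The readout is ATP-dependent luminescence after 5 h compound treatment. Data are normalised to DMSO and tetra n-octyl ammonium bromide controls.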

[6] = qHTS assay to identify small molecule agonists of the AP-1 signaling pathway (AID 1159526; calls by dose curve; further: on the % scale 0 is the no-effect control and ±100 the full control effect)
[7] = qHTS assay to identify small molecule agonists of the RXR signaling pathway - cell viability counter screen (AID 1159529); further: nearly all actives have a fitted effect of over 50% in size; further: potency means the concentration at half of the fitted maximal effect
Procedure, shortened: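 Luminescence from CellTiter-Glo (30 min, RT) measured viability in the same wells as the beta-lactamase reporter readout. Cells: GeneBLAzer RXR-alpha HEK 293T, 2% charcoal-stripped FBS. Compound exposure 16 hr, 37 C.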

[8] = qHTS assay to identify small molecule antagonists of the retinoid acid receptor (RAR) signaling pathway - cell viability counter screen (AID 1159551); further: on the % scale 0 is the no-effect control and ±100 the full control effect; nearly all actives have a fitted effect of over 35% in size
Procedure, shortened: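 C3RL4 RARE-luciferase line; cpds + retinol 1 uM final, 6 h, 37 C/5% CO2; CellTiter-Glo ATP luminescence, 30 min RT.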

[9] = qHTS assay to identify small molecule antagonists of the retinoic acid receptor (RAR) signaling pathway (AID 1159552; further: nearly all actives have a fitted effect of over 50% in size; further: potency means the concentration at half of the fitted maximal effect)
Procedure, shortened: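 Luminescence from a RARE luciferase reporter in C3RL4 cells served as read-out. Cells received compounds together with 1 uM final retinol and incubated 6 hr at 37 C before detection reagent was added for 30 min at room temperature.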

[10] = qHTS assay to identify small molecule agonists of the vitamin D receptor (VDR) signaling pathway - cell viability counter screen (AID 743224); further: nearly all actives have a fitted effect of over 50% in size; further: potency means the concentration at half of the fitted maximal effect
Procedure, shortened: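 Cytotoxicity counter screen: VDR-bla cells, 16 h compound exposure at 37C, 5% CO2; CellTiter-Glo luminescence, 30 min RT, same wells as bla read.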

[11] = qHTS assay to identify small molecule antagonists of the retinoid-related orphan receptor gamma (ROR-gamma) signaling pathway - cell viability counter screen (AID 1159520)
Procedure, shortened: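 Tet-on ROR gamma CHO cells were given compounds for 2 hr, then doxycycline hyclate at 1 uM final, and incubated 16 hr at 37 C. Viability was measured as ATP content by CellTiter-Glo luminescence.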

[12] = biological target: Nuclear receptor ROR-gamma (Homo sapiens) (UniProt P51449); test: qHTS assay to identify small molecule antagonists of the retinoid-related orphan receptor gamma (ROR-gamma) signaling pathway (AID 1159521; further: nearly all actives have a fitted effect of over 50% in size; further: potency means the concentration at half of the fitted maximal effect)
Procedure, shortened: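 Luminescence readout (ONE-Glo, 30 min RT) after 16 h doxycycline induction; loss of signal scored as antagonism. CHO cells with TET-inducible RORγ and RORE-LUC reporter; compounds added 2 h before 1 uM final doxycycline.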

[13] = qHTS assay to identify small molecule agonists of the retinoic acid receptor (RAR) signaling pathway (AID 1159553); further: on the % scale 0 is the no-effect control and ±100 the full control effect
Procedure, shortened: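 RARE-luc C3RL4 cells; overnight attachment 37 C/5% CO2; compound (DMSO) 6 hr; luciferase reagent, 30 min RT; luminescence read-out.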

[14] = biological target: Retinoic acid receptor RXR-alpha (Homo sapiens) (UniProt P19793); test: qHTS assay to identify small molecule agonists of the RXR signaling pathway (AID 1159527; calls by dose curve; further: on the % scale 0 is the no-effect control and ±100 the full control effect; nearly all actives have a fitted effect of over 35% in size)
Procedure, shortened: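 Agonist mode; 9-cis retinoic acid positive control. HEK 293T UAS-bla reporter cells, 2% charcoal-stripped FBS, 16 hr compound exposure at 37 C/5% CO2. LiveBLAzer B/G FRET substrate 2 hr RT; ex 405, em 460/530 nm.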

Chain of Retinoic acid receptor RXR-alpha (Homo sapiens) (P19793 whole entry, looked up): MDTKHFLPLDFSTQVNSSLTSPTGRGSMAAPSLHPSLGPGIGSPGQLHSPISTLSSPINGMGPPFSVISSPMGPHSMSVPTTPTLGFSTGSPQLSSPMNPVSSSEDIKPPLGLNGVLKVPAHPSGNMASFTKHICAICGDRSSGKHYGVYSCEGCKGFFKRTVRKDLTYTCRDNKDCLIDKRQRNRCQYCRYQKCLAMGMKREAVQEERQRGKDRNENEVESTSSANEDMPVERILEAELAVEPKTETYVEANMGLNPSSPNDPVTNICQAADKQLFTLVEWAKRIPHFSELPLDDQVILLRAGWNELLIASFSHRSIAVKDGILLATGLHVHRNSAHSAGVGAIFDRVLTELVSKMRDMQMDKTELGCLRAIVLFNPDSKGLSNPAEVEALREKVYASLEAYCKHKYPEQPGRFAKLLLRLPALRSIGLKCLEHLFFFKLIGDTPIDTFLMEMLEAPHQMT

COP(=S)(NC(C)C)Oc1ccc(C)cc1[N+](=O)[O-] (centres undefined)
inactive: Potency [1] | Potency [2] | Potency [3] | Potency [4] | Potency [5] | Potency [6] | Potency [7] | Potency [8]

CCC(OC(C)=O)C(CC(C)NC)(c1ccccc1)c1ccccc1 (centres undefined)
inactive: Potency [2] | Potency [3] | Potency [4] | Potency [8]
active: Potency [1] 44 µM | Potency [9] 30.9 µM

N#CCCl
active: Potency [7] 9.08 µM
inactive: Potency [10] | Potency [1] | Potency [2] | Potency [3] | Potency [11] | Potency [12] | Potency [5] | Potency [6] | Potency [8] | Potency [13]

Clc1c(Cl)c(Cl)c(Cl)c(Cl)c1Cl
inactive: activity change, negative = cytotoxicity [10] 2.99% [at 5.95 µM] | viability change, negative = cytotoxic [1] -2.04% [at 6.95 µM] | activity, negative = cytotoxic [2] 7.25% [at 6.95 µM] | activation [3] -1.07% [at 6.95 µM] | activity, negative = cytotoxicity [11] 5.16% [at 8.39 µM] | activity change, negative = inhibition [12] 5.22% [at 8.39 µM] | viability change, negative = cytotoxic [5] 5.85% [at 6.97 µM] | activation [6] -2.52% [at 6.97 µM] | activation [14] 5.73% [at 6.98 µM] | activity change, negative = cytotoxicity [7] 0.339% [at 6.97 µM] | activity change, negative = cytotoxicity [8] 0.805% [at 8.39 µM] | activity, negative = inhibition [9] 2.67% [at 8.39 µM] | activation [13] -1.82% [at 8.36 µM]

CN
inactive: Potency [10] | Potency [1] | Potency [2] | Potency [3] | Potency [11] | Potency [12] | Potency [5] | Potency [6] | Potency [14] | Potency [7] | Potency [8] | Potency [9] | Potency [13]

ClCBr
inactive: Potency [10] | Potency [1] | Potency [2] | Potency [3] | Potency [4] | Potency [6] | Potency [14] | Potency [7] | Potency [8] | Potency [9] | Potency [13]

CCCCCCC[CH2][Sn]([Cl])([Cl])[CH2]CCCCCCC
inactive: Potency [1] | Potency [2] | Potency [3] | Potency [4] | Potency [5] | Potency [8] | Potency [9] | Potency [13]

O=C(Cl)c1ccccc1F
inactive: Potency [10] | Potency [1] | Potency [2] | Potency [3] | Potency [4] | Potency [5] | Potency [6] | Potency [7] | Potency [8] | Potency [9] | Potency [13]

Nc1nc(N)nc(Cl)n1
inactive: Potency [10] | Potency [1] | Potency [2] | Potency [3] | Potency [11] | Potency [12] | Potency [5] | Potency [6] | Potency [14] | Potency [7] | Potency [8] | Potency [9]

CC(C)=CCN1CC[C@@]2(C)c3cc(O)ccc3C[C@@H]1[C@@H]2C
inactive: Potency [10] | Potency [1] | Potency [2] | Potency [3] | Potency [4] | Potency [6] | Potency [7] | Potency [8] | Potency [9] | Potency [13]

O=S(=O)(NS(=O)(=O)C(F)(F)F)C(F)(F)F
inactive: Potency [1] | Potency [2] | Potency [3] | Potency [4] | Potency [8]

O.O.O.O.O.O.O.O=S(=O)([O-])[O-].[Co+2]
inactive: Potency [10] | Potency [1] | Potency [2] | Potency [3] | Potency [4] | Potency [5] | Potency [6] | Potency [14] | Potency [7] | Potency [8]

COCCC#N
inactive: Potency [10] | Potency [1] | Potency [2] | Potency [3] | Potency [11] | Potency [12] | Potency [5] | Potency [6] | Potency [14] | Potency [7] | Potency [8] | Potency [9]

CNC(=O)O/N=C(\C)C(C)S(C)(=O)=O (centres undefined)
inactive: Potency [10] | Potency [1] | Potency [2] | Potency [3] | Potency [11] | Potency [12] | Potency [5] | Potency [7] | Potency [8]

CCOP(=S)(OCC)SC(CCl)N1C(=O)c2ccccc2C1=O (centres undefined)
inactive: Potency [10] | Potency [1] | Potency [2] | Potency [3] | Potency [11] | Potency [12] | Potency [6] | Potency [7] | Potency [8] | Potency [13]

C[C@]12Cc3cn[nH]c3C[C@@H]1CC[C@@H]1[C@@H]2CC[C@@]2(C)[C@H]1CC[C@]2(C)O
active: Potency [10] 29.8 µM | Potency [2] 23.9 µM | Potency [12] 13.3 µM | Potency [7] 6.01 µM
inactive: Potency [1] | Potency [3] | Potency [11] | Potency [8] | Potency [9]

ClC(Cl)C(Cl)(Cl)Cl
inactive: Potency [10] | Potency [1] | Potency [2] | Potency [3] | Potency [11] | Potency [6] | Potency [14] | Potency [7] | Potency [8] | Potency [9] | Potency [13]
